According to PubChem BioAssay AID686979 (National Center for Advancing Translational Sciences (NCATS), 2013):
Values joined by “and” are separate entries in the source; they are usually repeats but may differ in a detail not shown here. Identical values can stand only once. Screen size: about 420,000 compounds; about 50,000 (12%) were called active. Roughly 26% stayed inconclusive and do not appear here. The call rests on the fitted dose curve; in most records, active means well fitted inhibition curve with a large enough effect; inconclusive means small, poorly fitted or top-dose-only effect; inactive means flat fitted curve, though single readings scatter. Many of the other results were omitted from the sample, so actives are more common in it than they were. More than one record can exist for a structure, and the calls need not agree.

assay: qHTS for Inhibitors of human tyrosyl-DNA phosphodiesterase 1 (TDP1): qHTS in cells in presence of CPT; conditions: chicken DT40 Tdp1-/-;hTDP1 cells + 20 nM CPT, ATP luminescence, 48 h; series mostly up to 46.2 µM; activity change, negative = growth inhibition: at the top concentration; further: nearly all actives have a fitted effect of over 55% in size
How it was run: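 Chicken DT40 Tdp1-/- cells complemented with human TDP1, 400 cells/well, exposed to compounds plus 20 nM camptothecin for at least 48 h at 37 C; viability read as ATP content by CellTiter-Glo luminescence.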
On the % scale 0 is the no-effect control and ±100 the full control effect; potency means the concentration at half of the fitted maximal effect.

SMILES	activity change, negative = growth inhibition	Potency
CSc1ncnc2c1ncn2CCCNCC(C)c1ccccc1 (stereo unspecified)	1.45% (inactive)	–
CCOC(=O)C1(CCOc2ccccc2)CCN(Cc2cc(OC)cc(OC)c2)CC1	–	25.9 µM (active)
CCOc1ccc(C(=O)Nc2ccc(CN3CCOCC3)cc2)cc1Cl	-16.5% (inactive)	–
CC1CCCCC1NC(=O)COC(=O)Cc1ccc(Cl)cc1 (stereo unspecified)	-2% (inactive)	–
Nc1ccc(C(=O)NCc2ccccc2)cc1	-1.18% (inactive)	–
CCOC(=O)c1ccccc1NC(=S)N1CCC(C(N)=O)CC1	1.5% (inactive)	–
COCCNC(=O)c1cc(-c2cccc(Cl)c2)on1	4.91% (inactive)	–
CCN(C(=O)COC(=O)c1c(C)nn(-c2ccccc2)c1Cl)c1c(N)n(Cc2ccccc2)c(=O)[nH]c1=O	7.19% (inactive)	–
CC(=O)O[C@H]1CC[C@@]2(C)C(=CC[C@@H]3[C@@H]2CC[C@]2(C)C(c4cccnc4)=CC[C@@H]32)C1	-11.4% (inactive)	–
CC(=O)c1cc(C#N)c(N2CCCCC2)nc1C	-24.1% (inactive)	–
COC(=O)c1cc(NC(=O)c2sc3ccccc3c2Cl)cc(C(=O)OC)c1	-28.5% (inactive)	–
CCc1cccc(NC(=O)CCC(=O)O)c1	-0.994% (inactive)	–
CC1(C)Cc2c(cnn2-c2cccc(F)c2)C(NC(=O)c2cc[n+]([O-])cc2)C1 (stereo unspecified)	15% (inactive)	–
COc1ccccc1C(=O)NCCC(=O)NN1C(=O)NC2(CCCCC2)C1=O	0.64% (inactive)	–
COC(=O)CCCC1=CC2=C(c3ccccc3)C(=O)C(C)(OC(=O)C3CCCC3)C(=O)C2=CN1c1ccc(OC)cc1 (stereo unspecified)	–	20.6 µM (active)
O=C(Nc1nc(-c2ccc3c(c2)OCO3)cs1)c1ccncc1	–	14.6 µM (active)
COc1ccc2oc(C(=O)NCC(Cc3ccccc3)N(C)C)c(C)c2c1 (stereo unspecified)	-53.9% (inactive)	–
O=C(CN1CCc2ccccc21)NC(c1ccccc1)c1ccccc1	-13.1% (inactive)	–
CC1CC2=C(CC1/C=N/NC(N)=S)C(C)(C)CCC2 (stereo unspecified)	–	4.11 µM (active)
COC(=O)C1=C(C(=O)OC)C2(OC1c1ccc(Br)cc1)C(=O)c1ccccc1C2=O (stereo unspecified)	-7.41% (inactive)	–
CC(=O)Nc1ccc(/C=N/NC(=O)c2cccs2)cc1	-3.1% (inactive)	–
CC1CCCCN1CC(=O)N1CCCc2c1c(=O)oc1ccc(OCc3ccccc3)cc21 (stereo unspecified)	–	16.4 µM (active)
COc1ccc(C)cc1Nc1nc(-c2c(C)[nH]c3ccccc23)cs1	-20.2% (inactive)	–
CN(NC(=O)c1ccccc1F)c1nc(C(F)(F)F)nc2ccccc12	–	0.206 µM (active)

SMILES	activity change, negative = growth inhibition	Potency
O=C(NC1CCCCC1)c1ccc(CNc2c(N3CCOCC3)c(=O)c2=O)cc1	2.06% (inactive)	–
COc1ccc(C2CC(c3cccs3)=NN2C(=O)CCC(=O)O)cc1OC (stereo unspecified)	6% (inactive)	–
O=Cc1cn(-c2ccccc2)nc1-c1ccccn1	-24% (inactive)	–
Cc1ccc(OCC(=O)Oc2ccccc2[N+](=O)[O-])cc1	9.02% (inactive)	–
COc1ccc(CNc2nccs2)cc1	-19.3% (inactive)	–
COc1ccc(C(=O)N2CCC3(CCCN(C(c4ccccc4)c4ccccc4)C3)CC2)cc1	21% (inactive)	–
COc1cc(C(=O)NC2CCN(C)CC2)ccc1Nc1ncc2c(n1)N(C1CCC(O)CC1)CCC(=O)N2C (stereo unspecified)	–	16.4 µM (active)
CC(=O)O[C@H]1CC[C@@]2(C)[C@@H](CC[C@@H]3[C@@H]2CC[C@]2(C)[C@@H](C(C)(C)O)C[C@@H]32)C1	-27.7% (inactive)	–
COC(=O)Nc1ccc(S(=O)(=O)Nc2cc(OC)nc(OC)n2)cc1	3.17% (inactive)	–
Cc1cccc2cc3c(N)c(C(=O)N4CCCc5ccccc54)sc3nc12	–	4.11 µM (active)
CC(C)(C)OC(=O)NCCCCCC(=O)N/N=C/c1coc2ccccc2c1=O	-26.3% (inactive)	–
Cc1cc(C(F)(F)F)nc(SCC(=O)Nc2nccs2)n1	-8.46% (inactive)	–
O=C(NCc1ccco1)/C(=C/c1ccco1)NC(=O)c1ccccc1	-17% (inactive)	–
Cc1cc(/C=N/n2cnnc2)c(C)n1-c1cccc(C(=O)O)c1	-0.903% (inactive)	–
O=C(CCc1ccccc1Cl)Nc1ccc(S(=O)(=O)Nc2nccs2)cc1	5.1% (inactive)	–
O=C(Nc1cccc(Cl)c1)OCc1ccccn1	-0.874% (inactive)	–
CCOC(=O)C1CCN(C(=O)COC(=O)C2CCN(S(=O)(=O)c3ccc4c(c3)OCCO4)CC2)CC1	7.75% (inactive)	–
O=C(Nc1nc(-c2ccc(-c3ccccc3)cc2)cs1)c1cnccn1	-2.66% (inactive)	–
CCCN1C(=O)C(Cc2nc3ccccc3c(=O)n2-c2ccccc2)c2cc(C)ccc21 (stereo unspecified)	–	inactive and 16.4 µM (active)
Cc1cc(C)n2nc(SCC(N)=O)nc2n1	1.04% (inactive)	–
Cc1ccc(Cn2cc(CCC(=O)NCc3ccc(OC(C)C)cc3)c3ccccc32)cc1	–	23.1 µM (active)
O=C(Cc1ccc(Cl)cc1)NC1CCS(=O)(=O)C1 (stereo unspecified)	-2.99% (inactive)	–
C=CCNC(=O)c1cc(-c2ccccc2O)on1	-22.6% (inactive)	–
COc1cc(OC)c(C(=O)NNC(=O)c2ccccc2-n2cccc2)cc1OC	-11.7% (inactive)	–

SMILES	activity change, negative = growth inhibition	Potency
CCNS(=O)(=O)c1cc(-c2nnc(Nc3cccc(C(F)(F)F)c3)c3ccccc23)ccc1C	–	5.8 µM (active)
COC(=O)COc1ccc(C2NC(=O)NC(C)=C2C(=O)NCc2ccccc2)cc1OC (stereo unspecified)	7.4% (inactive)	–
CC(C)Nc1ccc(-n2nc3ccccc3[n+]2[O-])cc1	11.5% (inactive)	–
CCNc1nc(-c2cc3ccccc3o2)cs1	6.56% (inactive)	–
COc1cc(OC)cc(C(=O)OCC(=O)Nc2ccc(F)cc2F)c1	10.6% (inactive)	–
COc1cccc(C(c2c(O)cc(C)n(Cc3ccco3)c2=O)N2CCN(c3ccccc3)CC2)c1 (stereo unspecified)	-10.4% (inactive)	–
Cc1[nH]c2ccccc2c1C(=O)CN1CCCC(C)C1 (stereo unspecified)	4.31% (inactive)	–
Cc1ccc2oc(C(=O)Nc3ccc(S(=O)(=O)N4CCCCCC4)cc3)cc(=O)c2c1	-24.2% (inactive)	–
CCNC(=O)CC1C(=O)N(c2ccc(OC)cc2)C(=O)N1CCOC (stereo unspecified)	-3.13% (inactive)	–
O=c1[nH]c(/C=C/c2cccc(Br)c2)nc2ccccc12	-19.5% (inactive)	–
CN(CC(=O)Nc1ccc(F)c(F)c1F)C(=O)C1CC(=O)N(C2CCCC2)C1 (stereo unspecified)	-10% (inactive)	–
O=C(Nc1cc(-c2nc3ncccc3o2)ccc1Cl)c1ccco1	-10.8% (inactive)	–
CNC[C@H](CC1CCCCC1)NC[C@H](NCCC1CCCC1)[C@H](C)O	–	16.4 µM (active)
Cc1cccc(-n2c(Cc3cc(=O)[nH]c(=O)[nH]3)nnc2SCC(=O)Nc2cccc(C(F)(F)F)c2)c1	-2.7% (inactive)	–
CN(C)CCNC(=O)c1ccc(Cl)c2cc3ccccc3nc12	–	0.164 µM (active)
COC(=O)c1sc(SC)c(S(=O)(=O)C(C)C)c1N/N=C(\C#N)S(=O)(=O)c1ccccn1	1.69% (inactive)	–
Cc1ccc(-c2cc(N)n(Cc3cccc(Cl)c3)n2)cc1	-22.3% (inactive)	–
CCN1C[C@@H]2[C@@H]3C(=O)N(Cc4ccccc4)C(=O)[C@@H]3[C@](C)(C1=O)N2C(=O)c1ccc(C(C)(C)C)cc1	-20.1% (inactive)	–
CCOC(=O)c1cc2c(n(-c3ccc(C)cc3)c1=O)CCCC2=O	-0.219% (inactive)	–
CC(C)(C)c1ccc(C(=O)C[N+]2(C)CCCc3ccccc32)cc1 (stereo unspecified)	–	3.55 µM (active)
Nc1ccc(C(=O)OCC(=O)NC2CCS(=O)(=O)C2)cc1[N+](=O)[O-] (stereo unspecified)	-10.4% (inactive)	–
Cc1cc(N2CCN(c3cccc(C(F)(F)F)c3)CC2)n2nc(-c3ccccc3)nc2n1	-1.02% (inactive)	–
COc1ccccc1/C=N/N1CCN(Cc2ccccc2Cl)CC1	11.4% (inactive)	–
